Results reported in paper PMC7862700, “An all-to-all approach to the identification of sequence-specific readers for epigenetic DNA modifications on cytosine”.

How the values were obtained:
Test in all cases: DAPPL (digital affinity profiling via proximity ligation, sequencing); 10 mM Tris-HCl pH 7.5, 50 mM NaCl, 1 mM DTT, 4% glycerol, room temperature, 30 min; GST-TFs on glutathione beads, 16-mer random dsDNA library, 0.1% formaldehyde crosslink after washing; high values mean tight binding
FEV = biological target: T1, FEV (Homo sapiens, UniProt Q99581 1-238); conditions: protein: recombinant; tags: N-terminal GST; dsDNA, one strand shown
T1 sequence: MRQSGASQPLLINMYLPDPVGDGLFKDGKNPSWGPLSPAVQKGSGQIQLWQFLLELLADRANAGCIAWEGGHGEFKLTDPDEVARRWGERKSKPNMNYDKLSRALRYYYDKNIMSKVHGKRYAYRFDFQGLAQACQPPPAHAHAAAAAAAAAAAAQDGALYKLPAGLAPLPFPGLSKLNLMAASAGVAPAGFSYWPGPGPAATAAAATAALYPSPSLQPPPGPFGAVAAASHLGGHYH
Outline: (§1)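 The binding signal reported is, for every hexamer, its read frequency for a factor over its read frequency for the tag-only sample. Reads came from pools of yeast-expressed, GST-fused human transcription factors on glutathione beads, barcoded with DNA and mixed with that sample, which were incubated with 200 nmole of a random double-stranded 16-mer DNA library in Tris/NaCl/DTT/glycerol buffer at room temperature for 30 min. After washing, the pools were crosslinked with 0.1% formaldehyde, proximity-ligated with BsaI/T4 ligase for 1 h at 37 °C, PCR-amplified and sequenced on an Illumina NextSeq500.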

ETV5 = ETV5 (Homo sapiens, UniProt P41161 1-510); conditions: protein: recombinant; tags: N-terminal GST; dsDNA, one strand shown
Outline: as §1

HSF1 = HSF1 (Homo sapiens, UniProt Q00613 1-529); conditions: protein: recombinant; tags: N-terminal GST; chain copies: 3; dsDNA, one strand shown
Outline: as §1

SPIC = biological target: T2, SPIC (Homo sapiens, UniProt Q8N5J4 1-248); conditions: protein: recombinant; tags: N-terminal GST; dsDNA, one strand shown
T2 sequence: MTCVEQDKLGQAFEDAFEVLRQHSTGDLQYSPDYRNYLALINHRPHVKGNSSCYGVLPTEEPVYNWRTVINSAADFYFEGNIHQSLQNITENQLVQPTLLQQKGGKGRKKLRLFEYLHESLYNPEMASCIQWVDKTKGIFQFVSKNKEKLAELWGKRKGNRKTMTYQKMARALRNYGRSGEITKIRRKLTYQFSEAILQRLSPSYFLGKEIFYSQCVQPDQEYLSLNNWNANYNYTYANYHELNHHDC
Outline: as §1

ELF4 = ELF4 (Homo sapiens, UniProt Q99607 1-663); conditions: protein: recombinant; tags: N-terminal GST; dsDNA, one strand shown
Outline: as §1

ELK4 = biological target: T3, ELK4 (Homo sapiens, UniProt P28324-2 1-405); conditions: protein: recombinant; tags: N-terminal GST; dsDNA, one strand shown
T3 sequence: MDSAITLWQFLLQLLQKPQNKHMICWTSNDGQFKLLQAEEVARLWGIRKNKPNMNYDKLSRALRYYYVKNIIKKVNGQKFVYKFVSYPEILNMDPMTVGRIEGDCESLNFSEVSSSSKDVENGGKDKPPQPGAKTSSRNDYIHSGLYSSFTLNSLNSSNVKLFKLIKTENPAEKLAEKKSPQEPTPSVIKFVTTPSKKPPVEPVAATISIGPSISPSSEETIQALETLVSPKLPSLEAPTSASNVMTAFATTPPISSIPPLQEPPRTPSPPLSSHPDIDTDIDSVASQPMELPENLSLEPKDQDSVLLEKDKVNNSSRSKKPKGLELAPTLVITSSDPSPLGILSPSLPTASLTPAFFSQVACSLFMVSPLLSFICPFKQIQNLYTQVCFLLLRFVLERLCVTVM
Outline: as §1

ETV2 = biological target: T4, ETV2 (Homo sapiens, UniProt O00321 1-342); conditions: protein: recombinant; tags: N-terminal GST; dsDNA, one strand shown
T4 sequence: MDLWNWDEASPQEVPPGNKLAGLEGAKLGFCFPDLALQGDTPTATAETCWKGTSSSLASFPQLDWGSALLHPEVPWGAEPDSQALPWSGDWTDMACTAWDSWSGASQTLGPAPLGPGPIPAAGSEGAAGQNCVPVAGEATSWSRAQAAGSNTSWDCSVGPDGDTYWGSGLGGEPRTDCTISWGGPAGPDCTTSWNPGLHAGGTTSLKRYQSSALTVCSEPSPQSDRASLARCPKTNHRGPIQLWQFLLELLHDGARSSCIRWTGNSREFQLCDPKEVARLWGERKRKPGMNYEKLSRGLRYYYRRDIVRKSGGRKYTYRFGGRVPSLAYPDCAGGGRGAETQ
Outline: as §1

ELF3 = biological target: T5, ELF3 (Homo sapiens, UniProt P78545 1-371); conditions: protein: recombinant; tags: N-terminal GST; dsDNA, one strand shown
T5 sequence: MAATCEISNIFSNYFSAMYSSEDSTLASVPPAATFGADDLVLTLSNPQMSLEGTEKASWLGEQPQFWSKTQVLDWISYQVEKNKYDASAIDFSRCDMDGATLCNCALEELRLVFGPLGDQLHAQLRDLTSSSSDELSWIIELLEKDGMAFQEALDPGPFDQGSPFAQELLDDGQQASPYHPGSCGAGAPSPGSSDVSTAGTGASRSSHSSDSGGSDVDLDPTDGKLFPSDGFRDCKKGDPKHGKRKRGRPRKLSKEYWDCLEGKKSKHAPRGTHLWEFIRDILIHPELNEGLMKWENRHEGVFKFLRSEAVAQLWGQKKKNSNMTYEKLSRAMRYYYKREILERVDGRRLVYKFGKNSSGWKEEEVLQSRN
Outline: as §1

CRX = CRX (Homo sapiens, UniProt O43186 1-299); conditions: protein: recombinant; tags: N-terminal GST; dsDNA, one strand shown
Outline: as §1

ETV1 = ETV1 (Homo sapiens, UniProt P50549 1-477); conditions: protein: recombinant; tags: N-terminal GST; dsDNA, one strand shown
Outline: as §1

ERF = biological target: T6, ERF (Homo sapiens, UniProt P50548 1-548); conditions: protein: recombinant; tags: N-terminal GST; dsDNA, one strand shown
T6 sequence: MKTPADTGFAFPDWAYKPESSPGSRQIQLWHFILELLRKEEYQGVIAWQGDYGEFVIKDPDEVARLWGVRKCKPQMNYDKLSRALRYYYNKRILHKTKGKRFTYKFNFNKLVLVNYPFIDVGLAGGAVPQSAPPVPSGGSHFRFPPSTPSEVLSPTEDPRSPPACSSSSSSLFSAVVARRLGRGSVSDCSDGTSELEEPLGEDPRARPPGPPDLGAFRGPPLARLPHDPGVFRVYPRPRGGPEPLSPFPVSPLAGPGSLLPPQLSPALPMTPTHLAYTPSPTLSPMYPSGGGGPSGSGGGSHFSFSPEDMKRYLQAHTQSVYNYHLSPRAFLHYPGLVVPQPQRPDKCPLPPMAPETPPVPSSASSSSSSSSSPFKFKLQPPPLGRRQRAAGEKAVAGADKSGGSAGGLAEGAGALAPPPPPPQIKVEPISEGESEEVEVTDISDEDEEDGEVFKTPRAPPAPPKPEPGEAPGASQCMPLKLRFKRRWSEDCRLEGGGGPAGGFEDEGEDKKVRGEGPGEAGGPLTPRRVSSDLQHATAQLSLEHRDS
Outline: as §1

ETV3L = biological target: T7, ETV3L (Homo sapiens, UniProt Q6ZN32 1-361); conditions: protein: recombinant; tags: N-terminal GST; dsDNA, one strand shown
T7 sequence: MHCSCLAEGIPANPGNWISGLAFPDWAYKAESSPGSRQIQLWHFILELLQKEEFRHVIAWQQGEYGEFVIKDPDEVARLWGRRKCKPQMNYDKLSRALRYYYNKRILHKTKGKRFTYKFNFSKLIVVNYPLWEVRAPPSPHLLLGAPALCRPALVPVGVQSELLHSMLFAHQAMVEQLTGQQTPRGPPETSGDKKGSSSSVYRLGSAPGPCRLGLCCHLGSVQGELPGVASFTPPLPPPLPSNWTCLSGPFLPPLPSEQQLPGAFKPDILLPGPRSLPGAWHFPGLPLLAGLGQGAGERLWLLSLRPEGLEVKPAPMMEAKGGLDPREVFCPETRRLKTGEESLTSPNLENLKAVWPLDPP
Outline: as §1

ETS2 = biological target: T8, ETS2 (Homo sapiens, UniProt P15036 1-469); conditions: protein: recombinant; tags: N-terminal GST; dsDNA, one strand shown
T8 sequence: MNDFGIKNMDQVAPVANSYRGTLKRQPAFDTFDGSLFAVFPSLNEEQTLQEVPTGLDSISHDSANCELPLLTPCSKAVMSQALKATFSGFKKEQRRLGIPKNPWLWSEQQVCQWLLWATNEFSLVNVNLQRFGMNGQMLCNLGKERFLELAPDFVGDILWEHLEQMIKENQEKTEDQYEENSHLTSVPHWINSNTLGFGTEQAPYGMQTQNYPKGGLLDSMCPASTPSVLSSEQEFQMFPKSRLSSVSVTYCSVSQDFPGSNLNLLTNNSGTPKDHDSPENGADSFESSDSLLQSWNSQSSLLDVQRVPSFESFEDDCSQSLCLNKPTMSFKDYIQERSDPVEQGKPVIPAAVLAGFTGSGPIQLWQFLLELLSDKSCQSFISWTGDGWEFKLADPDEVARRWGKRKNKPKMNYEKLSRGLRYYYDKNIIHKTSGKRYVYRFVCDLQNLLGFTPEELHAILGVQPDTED
Outline: as §1

SPDEF = biological target: T9, SPDEF (Homo sapiens, UniProt O95238 1-335); conditions: protein: recombinant; tags: N-terminal GST; dsDNA, one strand shown
T9 sequence: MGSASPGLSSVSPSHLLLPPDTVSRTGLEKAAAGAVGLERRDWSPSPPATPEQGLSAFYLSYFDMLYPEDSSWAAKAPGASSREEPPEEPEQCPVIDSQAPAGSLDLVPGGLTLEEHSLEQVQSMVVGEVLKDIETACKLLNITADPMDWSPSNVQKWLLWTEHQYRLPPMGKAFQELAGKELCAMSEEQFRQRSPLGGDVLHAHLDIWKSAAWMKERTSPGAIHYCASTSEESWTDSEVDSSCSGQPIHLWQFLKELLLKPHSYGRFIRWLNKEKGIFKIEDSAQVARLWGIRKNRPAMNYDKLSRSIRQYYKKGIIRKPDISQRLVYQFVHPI
Outline: as §1

ETV7 = biological target: T10, ETV7 (Homo sapiens, UniProt Q9Y603 1-341); conditions: protein: recombinant; tags: N-terminal GST; dsDNA, one strand shown
T10 sequence: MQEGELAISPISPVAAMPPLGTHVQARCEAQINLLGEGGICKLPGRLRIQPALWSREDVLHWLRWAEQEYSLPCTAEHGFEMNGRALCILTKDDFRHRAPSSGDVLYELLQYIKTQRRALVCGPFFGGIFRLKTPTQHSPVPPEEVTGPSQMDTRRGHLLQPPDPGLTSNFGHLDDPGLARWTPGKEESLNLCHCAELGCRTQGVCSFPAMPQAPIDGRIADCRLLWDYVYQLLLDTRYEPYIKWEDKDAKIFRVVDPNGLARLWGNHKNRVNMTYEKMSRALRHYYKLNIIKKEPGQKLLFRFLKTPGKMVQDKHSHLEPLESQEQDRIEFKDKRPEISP
Outline: as §1

ELF5 = biological target: T11, ELF5 (Homo sapiens, UniProt Q9UKW6-2 1-255); conditions: protein: recombinant; tags: N-terminal GST; dsDNA, one strand shown
T11 sequence: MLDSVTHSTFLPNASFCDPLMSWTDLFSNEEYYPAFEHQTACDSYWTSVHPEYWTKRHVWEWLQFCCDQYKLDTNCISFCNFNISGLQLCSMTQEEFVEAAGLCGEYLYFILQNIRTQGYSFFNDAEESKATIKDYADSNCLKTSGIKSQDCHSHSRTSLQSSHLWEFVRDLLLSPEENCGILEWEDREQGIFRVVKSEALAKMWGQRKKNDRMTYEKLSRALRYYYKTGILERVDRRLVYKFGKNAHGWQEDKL
Outline: as §1

ETV3 = biological target: T12, ETV3 (Homo sapiens, UniProt P41162-2 1-143); conditions: protein: recombinant; tags: N-terminal GST; dsDNA, one strand shown
T12 sequence: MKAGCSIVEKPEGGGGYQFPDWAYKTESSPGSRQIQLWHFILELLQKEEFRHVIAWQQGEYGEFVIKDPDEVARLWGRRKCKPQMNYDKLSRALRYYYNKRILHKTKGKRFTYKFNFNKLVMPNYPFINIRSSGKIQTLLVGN
Outline: as §1

ETV6 = ETV6 (Homo sapiens, UniProt P41212 1-452); conditions: protein: recombinant; tags: N-terminal GST; dsDNA, one strand shown
Outline: as §1

Chain of CRX (O43186 whole entry): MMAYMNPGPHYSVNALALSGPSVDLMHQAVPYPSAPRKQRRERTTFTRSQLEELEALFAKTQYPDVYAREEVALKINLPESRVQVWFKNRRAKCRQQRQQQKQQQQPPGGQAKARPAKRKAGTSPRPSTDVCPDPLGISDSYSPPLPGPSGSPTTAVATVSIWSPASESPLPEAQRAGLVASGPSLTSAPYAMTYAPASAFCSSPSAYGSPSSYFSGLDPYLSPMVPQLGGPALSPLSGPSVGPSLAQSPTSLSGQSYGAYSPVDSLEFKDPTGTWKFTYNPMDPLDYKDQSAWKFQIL
Chain of HSF1 (Q00613 whole entry): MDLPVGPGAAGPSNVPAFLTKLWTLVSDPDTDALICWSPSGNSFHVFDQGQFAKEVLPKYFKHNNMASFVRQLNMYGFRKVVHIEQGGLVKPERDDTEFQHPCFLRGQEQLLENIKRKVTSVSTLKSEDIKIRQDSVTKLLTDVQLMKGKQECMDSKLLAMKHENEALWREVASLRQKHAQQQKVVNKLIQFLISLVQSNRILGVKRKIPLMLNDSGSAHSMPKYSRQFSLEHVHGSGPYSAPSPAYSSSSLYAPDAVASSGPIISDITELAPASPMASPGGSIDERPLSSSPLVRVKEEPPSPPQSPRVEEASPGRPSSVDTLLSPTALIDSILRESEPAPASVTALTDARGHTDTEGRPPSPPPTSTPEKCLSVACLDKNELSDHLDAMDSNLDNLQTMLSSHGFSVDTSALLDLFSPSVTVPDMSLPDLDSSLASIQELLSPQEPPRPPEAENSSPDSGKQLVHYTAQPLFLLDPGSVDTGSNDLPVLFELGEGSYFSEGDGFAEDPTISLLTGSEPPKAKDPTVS
Chain of ETV1 (P50549 whole entry): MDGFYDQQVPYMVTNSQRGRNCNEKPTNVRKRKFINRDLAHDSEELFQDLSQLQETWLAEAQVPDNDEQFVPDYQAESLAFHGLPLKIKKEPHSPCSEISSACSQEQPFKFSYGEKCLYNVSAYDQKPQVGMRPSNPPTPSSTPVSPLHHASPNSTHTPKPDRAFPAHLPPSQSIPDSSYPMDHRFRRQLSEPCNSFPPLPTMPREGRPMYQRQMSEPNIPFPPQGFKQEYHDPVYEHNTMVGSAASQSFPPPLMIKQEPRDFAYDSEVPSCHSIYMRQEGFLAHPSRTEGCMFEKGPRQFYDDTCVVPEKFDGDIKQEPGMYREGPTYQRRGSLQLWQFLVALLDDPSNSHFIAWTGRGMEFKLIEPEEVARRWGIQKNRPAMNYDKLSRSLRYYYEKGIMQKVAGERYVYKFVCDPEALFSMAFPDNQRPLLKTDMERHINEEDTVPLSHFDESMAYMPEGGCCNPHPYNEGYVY
Chain of ELF4 (Q99607 whole entry): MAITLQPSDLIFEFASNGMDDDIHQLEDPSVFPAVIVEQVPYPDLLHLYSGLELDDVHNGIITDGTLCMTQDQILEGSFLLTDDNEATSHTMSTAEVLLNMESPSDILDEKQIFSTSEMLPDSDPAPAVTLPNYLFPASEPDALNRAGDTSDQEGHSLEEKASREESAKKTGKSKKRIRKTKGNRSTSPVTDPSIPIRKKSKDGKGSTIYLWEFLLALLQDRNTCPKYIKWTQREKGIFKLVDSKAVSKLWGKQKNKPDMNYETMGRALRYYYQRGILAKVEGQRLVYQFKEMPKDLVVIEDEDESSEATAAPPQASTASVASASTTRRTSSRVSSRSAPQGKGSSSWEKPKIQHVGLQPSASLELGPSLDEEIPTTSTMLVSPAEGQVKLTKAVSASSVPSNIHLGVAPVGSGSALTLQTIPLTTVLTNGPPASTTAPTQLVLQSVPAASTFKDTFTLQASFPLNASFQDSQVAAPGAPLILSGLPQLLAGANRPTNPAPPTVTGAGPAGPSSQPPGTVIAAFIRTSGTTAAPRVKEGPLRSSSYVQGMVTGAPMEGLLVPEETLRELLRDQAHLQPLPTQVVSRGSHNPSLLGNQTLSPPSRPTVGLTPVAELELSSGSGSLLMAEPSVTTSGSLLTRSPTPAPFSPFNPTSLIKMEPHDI
Chain of ETV5 (P41161 whole entry): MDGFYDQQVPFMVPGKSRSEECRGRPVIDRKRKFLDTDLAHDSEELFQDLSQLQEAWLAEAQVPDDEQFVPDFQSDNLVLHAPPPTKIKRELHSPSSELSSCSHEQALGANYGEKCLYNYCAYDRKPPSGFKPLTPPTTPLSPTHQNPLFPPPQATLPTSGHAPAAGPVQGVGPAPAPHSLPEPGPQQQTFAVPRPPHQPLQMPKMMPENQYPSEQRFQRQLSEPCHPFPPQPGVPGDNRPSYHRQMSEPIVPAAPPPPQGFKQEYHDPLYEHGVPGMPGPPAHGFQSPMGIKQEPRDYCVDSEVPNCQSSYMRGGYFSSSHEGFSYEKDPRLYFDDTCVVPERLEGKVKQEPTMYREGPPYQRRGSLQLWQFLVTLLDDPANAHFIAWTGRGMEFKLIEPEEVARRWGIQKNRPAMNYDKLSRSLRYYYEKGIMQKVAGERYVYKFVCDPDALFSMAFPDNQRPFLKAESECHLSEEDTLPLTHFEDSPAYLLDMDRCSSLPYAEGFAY
Chain of ETV6 (P41212 whole entry): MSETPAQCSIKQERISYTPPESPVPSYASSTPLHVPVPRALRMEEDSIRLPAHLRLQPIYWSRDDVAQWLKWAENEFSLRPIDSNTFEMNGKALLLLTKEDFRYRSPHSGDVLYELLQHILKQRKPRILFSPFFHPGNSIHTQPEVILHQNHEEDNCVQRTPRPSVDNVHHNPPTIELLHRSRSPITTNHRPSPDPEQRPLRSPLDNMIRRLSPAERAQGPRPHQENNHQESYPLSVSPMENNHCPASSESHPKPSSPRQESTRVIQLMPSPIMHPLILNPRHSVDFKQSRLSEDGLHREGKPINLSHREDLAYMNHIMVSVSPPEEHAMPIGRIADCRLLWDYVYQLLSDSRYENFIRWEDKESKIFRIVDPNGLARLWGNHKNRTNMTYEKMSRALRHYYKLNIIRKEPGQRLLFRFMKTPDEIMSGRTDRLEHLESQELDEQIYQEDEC

In the case of CAAATA, the binding signal (FEV) is reported as 1.14 fold enrichment (6-mer frequency, TF over GST control), the binding signal (ETV5) is reported as 1.14 fold enrichment (6-mer frequency, TF over GST control) and the binding signal (HSF1) is reported as 1.14 fold enrichment (6-mer frequency, TF over GST control). For the same sequence, the binding signal (SPIC) was 1.09 fold enrichment (6-mer frequency, TF over GST control), the binding signal (ELF4) was 1.16 fold enrichment (6-mer frequency, TF over GST control) and the binding signal (ELK4) was 1.02 fold enrichment (6-mer frequency, TF over GST control). For the same sequence, the binding signal (ETV2) was 1.06 fold enrichment (6-mer frequency, TF over GST control), the binding signal (ELF3) was 1.4 fold enrichment (6-mer frequency, TF over GST control) and the binding signal (CRX) was 1.24 fold enrichment (6-mer frequency, TF over GST control). The binding signal (ETV1) was 1.12 fold enrichment (6-mer frequency, TF over GST control), the binding signal (ERF) was 1.23 fold enrichment (6-mer frequency, TF over GST control) and the binding signal (ETV3L) was 1.1 fold enrichment (6-mer frequency, TF over GST control). For the same sequence, the binding signal (ETS2) was 1.14 fold enrichment (6-mer frequency, TF over GST control), the binding signal (SPDEF) was 1.09 fold enrichment (6-mer frequency, TF over GST control) and the binding signal (ETV7) was 1.16 fold enrichment (6-mer frequency, TF over GST control). For the same sequence, the binding signal (ELF5) was 1.06 fold enrichment (6-mer frequency, TF over GST control), the binding signal (ETV3) was 1.1 fold enrichment (6-mer frequency, TF over GST control) and the binding signal (ETV6) was 1.07 fold enrichment (6-mer frequency, TF over GST control).
